According to PubChem BioAssay AID651903 (Broad Institute, 2012):
The whole screen tested about 22,000 compounds, of which about 1,100 (5%) were called active. Many of the other results were omitted from the sample, so actives are more common in it than they were. Values without a mark were called inactive. Cut-off read from the data, not from the text of the source: active = activity score above about 55%; inconclusive = no clear call, values can overlap the other calls; inactive = below that.

Assay: inhibitors of intracellular Trypanosoma cruzi, primary screen, cell-based, plate reader, single point, set 2 (AID 651903);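 note: parasites and compound incubated about four days before reading; 0% = median of neutral control wells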
Details: intracellular Trypanosoma cruzi in host cells, at 5.01 µM, stronger effect = higher value
Work on `CC(C)NC(=O)Nc1cccc2c1O[C@H](CN(C)Cc1ccc3c(c1)OCO3)[C@H](C)CN([C@H](C)CO)C2=O` yielded an activity score (inhibition) of -10.8%. With `C[C@@H]1CN([C@@H](C)CO)C(=O)Cc2cc(NC(=O)Cc3ccccc3)ccc2O[C@@H]1CN(C)Cc1ccc(Oc2ccccc2)cc1` the activity score (inhibition) was 65.6% (active). `C[C@H]1CN([C@@H](C)CO)C(=O)Cc2cc(NC(=O)CCCN(C)C)ccc2O[C@@H]1CN(C)Cc1ccc(-c2ccccc2)cc1` gave an activity score (inhibition) of -19.2%. With `C[C@@H]1CN([C@H](C)CO)C(=O)c2cccc(NC(=O)c3cnccn3)c2O[C@@H]1CN(C)Cc1ccc(C(=O)Nc2ccccc2N)cc1` the activity score (inhibition) was 67.2% (active). Molecule `C[C@H](CO)N1C[C@H](C)[C@@H](CN(C)C)Oc2ccc(N(C)C)cc2C1=O` has an activity score (inhibition) of -14.7%. Molecule `C[C@H](CO)N1C[C@H](C)[C@@H](CN(C)Cc2ccccc2C(F)(F)F)OCc2cn(nn2)CCCC1=O` has an activity score (inhibition) of -23.6%. `C[C@@H]1CN([C@@H](C)CO)C(=O)c2cccc(NC(=O)Nc3ccc4c(c3)OCO4)c2O[C@H]1CN(C)C(=O)Nc1cccc2ccccc12` gave an activity score (inhibition) of -8.82%. Work on `C[C@H]1CN([C@@H](C)CO)C(=O)Cc2cc(NC(=O)Cc3ccccc3)ccc2O[C@H]1CN(C)S(=O)(=O)c1ccc(Cl)cc1` yielded an activity score (inhibition) of 30.9%. With `C[C@H](CO)N1C[C@H](C)[C@H](CN(C)S(=O)(=O)c2ccccc2)Oc2c(NC(=O)CCCCCC(=O)Nc3ccccc3N)cccc2C1=O` the activity score (inhibition) was 58.6% (active). In the case of `C[C@@H]1CN([C@@H](C)CO)C(=O)c2cccc(NC(=O)c3ccc(-c4nccs4)cc3)c2O[C@H]1CN(C)Cc1ccc(Cl)c(Cl)c1`, the activity score (inhibition) is reported as 85.3% (active). With `C[C@H]1CN([C@@H](C)CO)C(=O)Cc2cc(NS(=O)(=O)c3ccccc3)ccc2O[C@H]1CN(C)Cc1ccc(C(=O)Nc2ccccc2N)cc1` the activity score (inhibition) was 69.5% (active). `C[C@@H]1CN([C@@H](C)CO)C(=O)c2cccc(NS(=O)(=O)c3ccc(F)cc3)c2O[C@@H]1CN(C)Cc1ccc(C(=O)O)cc1` showed an activity score (inhibition) of -4.66%. With `C[C@H](CO)N1C[C@H](C)[C@@H](CN(C)Cc2ccc(C(=O)Nc3ccccc3N)cc2)Oc2c(NC(=O)c3ccc(-c4nccs4)cc3)cccc2C1=O` the activity score (inhibition) was 64% (active). For `CC(C)NC(=O)Nc1cccc2c1O[C@H](CN(C)S(=O)(=O)c1ccccc1)[C@@H](C)CN([C@@H](C)CO)C2=O`, the activity score (inhibition) was 0.345%. In the case of `C[C@@H]1CN([C@H](C)CO)C(=O)Cc2cc(NC(=O)NC3CCCCC3)ccc2O[C@H]1CN(C)Cc1ccc(Cl)c(Cl)c1`, the activity score (inhibition) is reported as 7.26%. `C[C@@H]1CN([C@@H](C)CO)C(=O)c2cccc(NC(=O)Nc3cccc4ccccc34)c2O[C@H]1CN(C)S(=O)(=O)c1ccccc1` gave an activity score (inhibition) of -9.51%. Work on `Cc1ccc(S(=O)(=O)N(C)C[C@H]2Oc3c(NS(=O)(=O)c4cn(C)cn4)cccc3C(=O)N([C@@H](C)CO)C[C@H]2C)cc1` yielded an activity score (inhibition) of -10.8%. `C[C@H](CO)N1C[C@H](C)[C@H](CN(C)C(=O)Nc2ccc(C(F)(F)F)cc2)Oc2ccc(NC(=O)C3CC3)cc2C1=O` showed an activity score (inhibition) of -9.99%. `C[C@@H]1CN([C@H](C)CO)C(=O)Cc2cc(NC(=O)CCC(F)(F)F)ccc2O[C@@H]1CN(C)CC1CCCCC1` gave an activity score (inhibition) of -9.63%. Molecule `O=C(O)c1cccc(/C=N/NC(=O)c2cccc(C(=O)NO)c2)c1` has an activity score (inhibition) of -15.8%. For `Cc1ccc(S(=O)(=O)Nc2ccc3c(c2)CC(=O)N([C@@H](C)CO)C[C@H](C)[C@H](CN(C)Cc2ccccc2)O3)cc1`, the activity score (inhibition) was 12.2%. With `Cc1cccc(CN(C)C[C@@H]2OCc3cn(nn3)CCCC(=O)N([C@@H](C)CO)C[C@H]2C)c1` the activity score (inhibition) was -37.4%. For `C[C@@H]1CN([C@H](C)CO)C(=O)Cc2cc(NC(=O)Cc3ccccc3)ccc2O[C@H]1CN(C)Cc1ccc(Oc2ccccc2)cc1`, the activity score (inhibition) was 42.5%. `COc1ccc(S(=O)(=O)Nc2ccc3c(c2)C(=O)N([C@H](C)CO)C[C@@H](C)[C@@H](CN(C)Cc2ccccc2)O3)cc1` showed an activity score (inhibition) of -14.1%. For `C[C@H](CO)N1C[C@H](C)[C@H](CN(C)Cc2ccccc2)Oc2ncc(-c3ccccc3)cc2C1=O`, the activity score (inhibition) was -4.22%. Work on `C[C@@H]1CN([C@@H](C)CO)C(=O)Cc2cc(NC(=O)C3CCCCC3)ccc2O[C@@H]1CN(C)Cc1ccc(-c2ccccc2)cc1` yielded an activity score (inhibition) of 43.3%. Work on `COc1ccc(CN(C)C[C@@H]2Oc3ccc(NS(=O)(=O)c4ccc(OC)cc4)cc3C(=O)N([C@H](C)CO)C[C@H]2C)cc1` yielded an activity score (inhibition) of 3.29%. Work on `O=C(N/N=C/c1ccc(O)cc1Br)c1ccccc1O` yielded an activity score (inhibition) of -10.3%. Molecule `C[C@@H]1CN([C@H](C)CO)C(=O)Cc2cc(NC(=O)Nc3ccc(F)cc3)ccc2O[C@@H]1CN(C)C(=O)Nc1ccc2c(c1)OCO2` has an activity score (inhibition) of -18.5%. `C[C@@H]1CCCCO[C@@H](CN(C)S(=O)(=O)c2cccs2)[C@@H](C)CN([C@H](C)CO)C(=O)c2cc(NC(=O)Nc3ccc(F)cc3)ccc2O1` showed an activity score (inhibition) of 21.5%. With `COc1ccc(NC(=O)Nc2cccc3c2O[C@H](CN(C)Cc2ccncc2)[C@@H](C)CN([C@@H](C)CO)C3=O)cc1` the activity score (inhibition) was 2.96%. With `C[C@@H]1CN([C@@H](C)CO)C(=O)Cc2cc(NC(=O)C3CCCCC3)ccc2O[C@@H]1CN(C)CC1CCCCC1` the activity score (inhibition) was -4.58%. With `Cc1ccc(S(=O)(=O)N(C)C[C@H]2Oc3c(NC(=O)C4CC4)cccc3C(=O)N([C@@H](C)CO)C[C@@H]2C)cc1` the activity score (inhibition) was 0.737%. In the case of `COc1ccc(NC(=O)Nc2ccc3c(c2)C(=O)N([C@@H](C)CO)C[C@H](C)[C@@H](CN(C)S(=O)(=O)c2ccc(Cl)cc2)O3)cc1`, the activity score (inhibition) is reported as 16.5%. For `Cc1ccc(S(=O)(=O)N(C)C[C@H]2Oc3c(NC(=O)c4ccc(-c5nccs5)cc4)cccc3C(=O)N([C@H](C)CO)C[C@H]2C)cc1`, the activity score (inhibition) was 69.5% (active). For `C[C@H]1CN([C@@H](C)CO)C(=O)c2cc(NC(=O)Nc3ccc4c(c3)OCO4)ccc2O[C@@H]1CN(C)CC1CCCCC1`, the activity score (inhibition) was 8.83%. For `C[C@H]1CN([C@@H](C)CO)C(=O)Cc2cc(NC(=O)NC3CCCCC3)ccc2O[C@@H]1CN(C)Cc1ccc(Oc2ccccc2)cc1`, the activity score (inhibition) was 75.3% (active). In the case of `C[C@@H]1CN([C@@H](C)CO)C(=O)c2cc(NS(=O)(=O)c3ccccc3)ccc2O[C@@H]1CN(C)Cc1ccc(C(=O)Nc2ccccc2N)cc1`, the activity score (inhibition) is reported as 34.8%. Molecule `C[C@H](CO)N1C[C@H](C)[C@H](CN(C)CC2CCCCC2)Oc2ccc(NC(=O)CCN3CCOCC3)cc2CC1=O` has an activity score (inhibition) of -39.1%. With `C[C@H](CO)N1C[C@H](C)[C@H](CN(C)C(=O)Nc2ccc3c(c2)OCO3)Oc2ncc(C#Cc3cccc(F)c3)cc2C1=O` the activity score (inhibition) was 25.3%. `Cc1noc(C)c1NC(=O)Nc1ccc2c(c1)C(=O)N([C@@H](C)CO)C[C@H](C)[C@H](CN(C)CC1CCCCC1)O2` gave an activity score (inhibition) of 7.21%. With `C[C@H]1CN([C@@H](C)CO)C(=O)Cc2cc(NC(=O)Nc3ccc4c(c3)OCO4)ccc2O[C@H]1CN(C)Cc1ccc(C(=O)Nc2ccccc2N)cc1` the activity score (inhibition) was 62.8% (active). Work on `C[C@@H]1CN([C@@H](C)CO)C(=O)c2cccc(NC(=O)c3cnccn3)c2O[C@H]1CN(C)Cc1ccc(C(=O)O)cc1` yielded an activity score (inhibition) of 2.36%. `C[C@@H]1CN([C@H](C)CO)C(=O)c2cccc(NC(=O)CCCCCC(=O)Nc3ccccc3N)c2O[C@@H]1CN(C)C(=O)Nc1ccccc1` gave an activity score (inhibition) of 16.9%. `C[C@H](CO)N1C[C@H](C)[C@H](CN(C)C(=O)NC2CCCC2)Oc2ncc(-c3ccc(F)cc3)cc2C1=O` gave an activity score (inhibition) of 6.58%. In the case of `C[C@@H]1CN([C@@H](C)CO)C(=O)Cc2cc(NC(=O)C3CC3)ccc2O[C@@H]1CN(C)S(C)(=O)=O`, the activity score (inhibition) is reported as -20.7%. With `C[C@@H]1CN([C@@H](C)CO)C(=O)Cc2cc(NC(=O)Nc3cccc4ccccc34)ccc2O[C@@H]1CN(C)CC1CCCCC1` the activity score (inhibition) was 59.9% (active). `Cc1ccc(S(=O)(=O)N(C)C[C@@H]2Oc3ccc(NC(=O)Cc4ccccc4)cc3CC(=O)N([C@H](C)CO)C[C@H]2C)cc1` gave an activity score (inhibition) of 4.53%. `CC(C)NC(=O)N(C)C[C@@H]1Oc2c(NC(=O)c3nc4ccccc4s3)cccc2C(=O)N([C@H](C)CO)C[C@H]1C` showed an activity score (inhibition) of 47.9%. Work on `C[C@H]1CN([C@@H](C)CO)C(=O)c2cccc(NC(=O)Nc3ccccc3)c2O[C@H]1CN(C)Cc1ccc(Oc2ccccc2)cc1` yielded an activity score (inhibition) of 13.5%. `Cc1ccc(CN(C)C[C@@H]2OCc3cnnn3CCCC(=O)N([C@@H](C)CO)C[C@H]2C)cc1` gave an activity score (inhibition) of -0.307%. For `C[C@@H]1CN([C@@H](C)CO)C(=O)CCCn2cc(nn2)CO[C@@H]1CN(C)Cc1cccc(O)c1`, the activity score (inhibition) was -17.1%. `C[C@@H]1CN([C@H](C)CO)C(=O)c2cccc(NC(=O)c3nc4ccccc4s3)c2O[C@@H]1CN(C)C` showed an activity score (inhibition) of -35.8%. In the case of `Cc1ccc(S(=O)(=O)Nc2cccc3c2O[C@H](CN(C)CC2CCCCC2)[C@H](C)CN([C@H](C)CO)C3=O)cc1`, the activity score (inhibition) is reported as 2.35%. For `COc1ccc(NC(=O)Nc2ccc3c(c2)CC(=O)N([C@H](C)CO)C[C@H](C)[C@H](CN(C)S(=O)(=O)c2ccccc2)O3)cc1`, the activity score (inhibition) was -4.14%. `CC(C)NC(=O)N(C)C[C@H]1Oc2ccc(NS(C)(=O)=O)cc2CC(=O)N([C@@H](C)CO)C[C@H]1C` gave an activity score (inhibition) of -20.6%. `COc1ccc(NC(=O)Nc2cccc3c2O[C@@H](CN(C)Cc2ccncc2)[C@H](C)CN([C@H](C)CO)C3=O)cc1` gave an activity score (inhibition) of -7.67%. In the case of `C[C@H]1CN([C@@H](C)CO)C(=O)c2cccc(NC(=O)CCCCCC(=O)Nc3ccccc3N)c2O[C@@H]1CN(C)S(=O)(=O)c1cn(C)cn1`, the activity score (inhibition) is reported as -40.6%.
